# Measured values as given in article PMC4336329 (PLoS ONE, 2015).
# About 2,200 (0.71%) of roughly 310,000 compounds showed an effect of 50% or more. Effects have a minus sign here. For the sample, strong results were picked, then their nearest neighbours and some compounds at random.
# Target: human ether-à-go-go-related gene (hERG) potassium channel (human, UniProt Q12809)
# Assay: primary screen, population patch clamp on CHO cells stably expressing hERG; higher = less effect of the substance
# Chain of human ether-à-go-go-related gene (hERG) potassium channel (Q12809 whole entry, looked up): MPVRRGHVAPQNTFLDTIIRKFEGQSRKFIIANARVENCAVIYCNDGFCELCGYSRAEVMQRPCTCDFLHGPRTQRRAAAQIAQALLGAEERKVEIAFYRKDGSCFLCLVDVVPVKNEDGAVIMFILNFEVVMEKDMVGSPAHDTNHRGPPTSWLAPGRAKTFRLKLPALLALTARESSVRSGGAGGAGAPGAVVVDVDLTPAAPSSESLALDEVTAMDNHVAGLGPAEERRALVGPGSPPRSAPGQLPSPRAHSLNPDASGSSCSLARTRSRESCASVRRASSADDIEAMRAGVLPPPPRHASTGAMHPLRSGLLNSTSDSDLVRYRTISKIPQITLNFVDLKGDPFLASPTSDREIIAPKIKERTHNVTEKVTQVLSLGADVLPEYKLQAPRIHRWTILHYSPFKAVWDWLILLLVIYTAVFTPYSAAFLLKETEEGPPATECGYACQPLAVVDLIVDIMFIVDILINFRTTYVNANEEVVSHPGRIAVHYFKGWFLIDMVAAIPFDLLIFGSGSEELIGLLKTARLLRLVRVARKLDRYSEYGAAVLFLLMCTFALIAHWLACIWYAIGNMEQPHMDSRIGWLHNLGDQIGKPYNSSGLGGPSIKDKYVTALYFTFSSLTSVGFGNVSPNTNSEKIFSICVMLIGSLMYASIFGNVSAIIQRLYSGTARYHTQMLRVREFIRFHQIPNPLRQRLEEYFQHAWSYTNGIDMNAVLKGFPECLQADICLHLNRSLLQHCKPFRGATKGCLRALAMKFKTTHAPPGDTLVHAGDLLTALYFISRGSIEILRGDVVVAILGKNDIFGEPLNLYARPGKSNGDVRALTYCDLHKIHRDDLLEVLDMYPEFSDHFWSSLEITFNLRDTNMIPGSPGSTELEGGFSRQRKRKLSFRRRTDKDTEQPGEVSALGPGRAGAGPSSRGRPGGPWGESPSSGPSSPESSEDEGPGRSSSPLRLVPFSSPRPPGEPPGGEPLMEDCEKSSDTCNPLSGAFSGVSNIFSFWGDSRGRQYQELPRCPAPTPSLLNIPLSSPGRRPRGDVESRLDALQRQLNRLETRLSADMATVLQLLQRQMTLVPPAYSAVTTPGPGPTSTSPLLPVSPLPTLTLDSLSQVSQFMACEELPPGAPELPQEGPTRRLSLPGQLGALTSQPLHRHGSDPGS
row,SMILES,"hERG current change (%, negative = inhibition) at 1uM [%]"
1,c1coc(CNc2ncnc3sc4c(c23)CCCCC4)c1,-16
2,COc1c(C)cc(C(=O)C2CCCN(Cc3cccc4nccnc34)C2)cc1C (stereo not drawn),-21.2
3,Cc1ccc(CN2CCN(Cc3cccn3-c3ccccn3)CC2CCO)o1 (stereo not drawn),-59.5
4,Cc1ccc(NC(=O)C(c2ccccc2)N2CCN(CC(=O)NC3CC3)CC2)cc1Cl (stereo not drawn),-2.31
5,CC(NC(=O)c1cc2c(=O)n3ccccc3nc2n(CC2CCCO2)c1=N)c1ccccc1 (stereo not drawn),-72.3
6,CC1CCN(CCCNC(=O)C2CCC(CNS(=O)(=O)c3ccccc3)CC2)CC1 (stereo not drawn),16.3
7,COc1cccc(CN2CC(C(=O)N3CCN(c4ccc(Cl)cc4)CC3)CCC2=O)c1 (stereo not drawn),-53.3
8,COc1ccc(CN2CCC(C(=O)c3cccc(Cl)c3)CC2)cc1,-66.8
9,Cc1c(C(=O)N2CCN(C(=O)c3ccccc3)CC2)oc2ccc(F)cc12,-5.86
10,COC(=O)c1ccc(C(=O)NC2CCCc3c2cnn3-c2ccc(C)c(C)c2)cc1 (stereo not drawn),12.4
11,O=C(NCc1ccccn1)/C(=N/O)c1ccccc1,9.34
12,CCCCN(CC)CCNC(=O)c1cc2c(=O)[nH]c3ccccc3c2n1C,11.5
13,Cc1ccccc1N1CCN(Cc2nc(Cc3ccccc3)no2)CC1,8.68
14,Cc1cccnc1NC(=S)NCCc1ccccc1,-3.36
15,O=C(NC1CC2CCCC(C1)N2Cc1ccccc1)c1cccc(F)c1 (stereo not drawn),-29.8
16,N#CCCn1cc(C(=O)Nc2ccc([N+](=O)[O-])cc2)c(-c2ccccc2)n1,-67.8
17,Cc1cc(C)nc(SCC(=O)c2ccc(O)c(O)c2)n1,16
18,CC(=O)NS(=O)(=O)c1ccc(NC(=O)CC(C)c2ccccc2)cc1 (stereo not drawn),2.97
19,COc1ccc(-n2c(NCCN(C)C)nc3sc4c(c3c2=O)CCCCC4)cc1,-69.4
20,Cc1ccc(N2C(=O)C(CN3CCOCC3)C2c2ccccc2)cc1 (stereo not drawn),-1.12
21,O=C(/C(=N\O)n1cncn1)c1ccc(Cl)cc1Cl,15.2

row,SMILES,"hERG current change (%, negative = inhibition) at 1uM [%]"
1,C/C(=N/NC(=O)CN1CCN(Cc2ccccc2Cl)CC1)c1ccncc1,-18.3
2,Cc1ccc(C(O)CN2C3=NCCCN3c3ccccc32)cc1.Cl (stereo not drawn),-51.4
3,O=C(COC(=O)CCC(=O)c1ccccc1)NCCc1ccccc1,4.19
4,CCCC(=O)Nc1ccc2c(c1)nc(CCN1CCN(c3ccccn3)CC1)n2C,1.68
5,Cc1cc(C)c[n+](CC(=O)c2ccccc2)c1.[Br-],20.1
6,CC(C)(C)OC(=O)NCCCCCc1nnc(SCC(=O)Nc2cccc(Cl)c2)o1,-1.82
7,Cc1ccc2cc(CN(Cc3ccco3)C(=O)C3CCCCC3)c(=O)[nH]c2c1C,6.2
8,O=C(/C=C/c1ccoc1)c1ccccc1O,3.71
9,O=C(Nc1ccccc1SCC1CSc2nc3ccccc3c(=O)n21)c1cccc(Cl)c1 (stereo not drawn),-49.6
10,Cc1ccc(C(=O)N/C(=C/c2cccs2)C(=O)N2CCCCCC2)cc1,-13.9
11,COc1ccc(C)cc1N/C(N)=N/c1nc(C)cc(C)n1,-64.7
12,CCCCCN1C=CC=C/C1=C\C=C(C#N)C#N,-28.2
13,CCOC(=O)c1cc2c(=O)n3ccccc3nc2n(CCCOC)c1=NC(=O)c1ccncc1,-40
14,CC(C)=CCN1CCC(n2nccc2NC(=O)c2ccccc2Cl)CC1,-43
15,Cc1cc(C(=O)Nc2ccc(C(=O)O)cc2)c(-c2ccccc2)o1,-3.53
16,CC(Sc1nc(-c2ccccc2)cc(C(F)(F)F)n1)C(=O)NCc1ccco1 (stereo not drawn),4.96
17,O=C(CCN1C(=O)c2ccccc2C1=O)NC(=S)Nc1ccccc1Cl,5.29
18,O=C(COC(=O)/C=C/c1ccccc1F)Nc1nnc(-c2ccccc2)o1,7.16
19,O=C(CN1CCN(c2ccc(Cl)cc2)CC1)c1ccc2c(c1)OCO2,1.86
20,OCC1(Cc2ccccc2)CCN(C2CCN(c3ccc(F)c(F)c3)CC2)CC1,-124
21,CN1CCN(c2ccc(Cl)cc2NC(=O)CC2OC(=O)c3ccccc32)CC1 (stereo not drawn),-61.2
